Measurements reported in the supplement of paper PMC10849652.
Of roughly 7,900 targets only a part is listed; those with a hit were picked by preference. About 0.6% of all pairs of compound and target were hits. Values without a mark were called inactive.

biological target: AAGAB (UniProt Q6PD74); assay: log2 fold change, soluble protein after heating vs DMSO (PISA); higher = thermal stabilisation; K562 cells, 10 uM, 30 min; active = over 0.2 and 3.5 SD of the protein, either way, in both replicates (recomputed)
Procedure, shortened: (§1)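 Soluble protein was quantified by TMTpro 16plex LC-MS/MS after channel sums were equalised. It was obtained as the supernatant after 21,000xg for 90 min from pooled aliquots of K562 cells (2×10^6 cells/mL, 10 μM compound, 30 min) heated for 3 min across 48°C-58°C and extracted in PBS with 0.5% NP-40 at 4°C. Thermal stability values are relative to control samples and come from duplicates. They are given as log2 fold changes.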

Chain of AAGAB (Q6PD74 whole entry, looked up): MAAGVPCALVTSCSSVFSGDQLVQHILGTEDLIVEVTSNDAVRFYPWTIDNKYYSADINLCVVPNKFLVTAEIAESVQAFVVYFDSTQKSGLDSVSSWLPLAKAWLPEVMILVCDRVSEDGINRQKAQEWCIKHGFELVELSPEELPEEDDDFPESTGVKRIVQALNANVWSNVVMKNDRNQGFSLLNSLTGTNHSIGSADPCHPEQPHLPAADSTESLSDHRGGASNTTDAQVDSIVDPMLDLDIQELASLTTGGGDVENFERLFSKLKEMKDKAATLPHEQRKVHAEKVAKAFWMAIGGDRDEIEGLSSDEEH

Row | Compound | log2 fold change
1 | O=C(Nc1cccc(Nc2ncc(Br)c(NCCc3cnc[nH]3)n2)c1)N1CCCC1 | 0.067
2 | Oc1cc(-c2nc(-c3ccccc3)[nH]c2-c2ccncc2)ccc1Cl | 0.066
3 | CC(=O)c1cnc2ccc(-c3cc(Cl)c(O)c(Cl)c3)nc2c1N[C@H]1CC[C@H](CN(C)C)CC1 | 0.077
4 | C#Cc1cccc(Nc2ncnc3cc(OCCOC)c(OCCOC)cc23)c1 [erlotinib] | 0.251
5 | C[C@@H](Oc1cc(-c2cnn(C3CCNCC3)c2)cnc1N)c1c(Cl)ccc(F)c1Cl [crizotinib] | -0.134
6 | C[C@@H]1COCCN1c1cc(C2(S(C)(=O)=O)CC2)nc(-c2cccc3[nH]ccc23)n1 | -0.035
7 | CC[C@@H]1C(=O)N(C)c2cnc(Nc3ccc(C(=O)NC4CCN(C)CC4)cc3OC)nc2N1C1CCCC1 | -0.106
8 | CCCS(=O)(=O)Nc1ccc(F)c(C(=O)c2c[nH]c3ncc(-c4ccc(Cl)cc4)cc23)c1F [vemurafenib] | -0.012
9 | Cn1c2cc(S(C)=O)sc2c2cnn(Cc3cccc(N)c3)c(=O)c21 (stereo not given) | 0.125
10 | Nc1ccccc1NC(=O)c1ccc(CNC(=O)OCc2cccnc2)cc1 [entinostat] | 0.004
11 | NC1(Cc2ccc(Cl)cc2)CCN(c2ncnc3[nH]ccc23)CC1 | 0.054
12 | CS(=O)(=O)N1CCN(Cc2cc3nc(-c4cccc5[nH]ncc45)nc(N4CCOCC4)c3s2)CC1 [pictilisib] | 0.039
13 | COC(=O)N[C@@H](C)CNc1nccc(-c2cn(C(C)C)nc2-c2cc(Cl)cc(NS(C)(=O)=O)c2F)n1 [encorafenib] | 0.045
14 | CC(C)(C)Cn1c(N)nc2ccc(-c3[nH]c(C(C)(C)C)nc3-c3ccc(F)cc3)nc21 [ralimetinib] | 0.065
15 | Cc1cc(Nc2cc(CN3CCOCC3)c3nc(C)c(Cc4ccc(Cl)cc4F)n3n2)n[nH]1 [gandotinib] | -0.026
16 | c1cn2cc(-c3ccc4cn[nH]c4c3)nc(Nc3ccc(N4CCOCC4)cc3)c2n1 [entospletinib] | 0.116
17 | CC(C)(O)CC(=O)NCCn1ccc2ncnc(Nc3ccc(Oc4cccc(C(F)(F)F)c4)c(Cl)c3)c21 | -0.146
18 | O=C1NC(=O)C(c2cnc3ccccn23)=C1c1cn2c3c(cc(F)cc13)CN(C(=O)N1CCCCC1)CC2 | -0.109
19 | CC1=C(C(=O)Nc2cc3cn[nH]c3cc2F)C(c2ccc(C(F)(F)F)cc2)CC(=O)N1 (stereo not given) | -0.004
20 | CNc1nc(-c2ccc3c(N)n[nH]c3c2)cc(N2C[C@@H](C(=O)NC3CCCCC3)CC[C@H]2C)n1 | -0.084
21 | NC(=O)Nc1cc(-c2cccc(F)c2)sc1C(=O)N[C@H]1CCCNC1 | -0.071
22 | CON(C)C(=O)N1N=C(c2cc(F)ccc2F)S[C@@]1(CCCN)c1ccccc1 [filanesib] | 0.041
23 | O=C(CCCCCCC(=O)Nc1ccccc1)NO [vorinostat] | -0.009
24 | COc1ccc(Cn2ccc3ccc(C(=O)NO)cc32)cc1 | -0.017
25 | Cc1ccc(NC(=O)c2ccc(CN3CC[C@H](N(C)C)C3)c(C(F)(F)F)c2)cc1Nc1nccc(-c2cncnc2)n1 [bafetinib] | -0.046
26 | CCN(CCCOc1ccc2c(Nc3cc(CC(=O)Nc4cccc(F)c4)[nH]n3)ncnc2c1)CCOP(=O)(O)O [barasertib] | 0.068
27 | CN1CCc2c(c3ccccc3n2Cc2ccc(C(=O)NO)cc2)C1 [Tubastatin A] | 0.016
28 | C=CC(=O)N1CCC[C@@H](n2nc(-c3ccc(Oc4ccccc4)cc3)c3c(N)ncnc32)C1 [ibrutinib] | 0.026
29 | Cc1cn(-c2cc(NC(=O)c3ccc(C)c(Nc4nccc(-c5cccnc5)n4)c3)cc(C(F)(F)F)c2)cn1 [nilotinib] | -0.077
30 | O=C(CCCCCCNC(=O)c1cnc(N(c2ccccc2)c2ccccc2Cl)nc1)NO [citarinostat] | 0.024

biological target: AAK1 (UniProt A0A096LP25); assay: as above
Procedure, shortened: as §1

Row | Compound | log2 fold change
31 | O=C(Nc1cccc(Nc2ncc(Br)c(NCCc3cnc[nH]3)n2)c1)N1CCCC1 | 0.255
32 | Oc1cc(-c2nc(-c3ccccc3)[nH]c2-c2ccncc2)ccc1Cl | 0.017
33 | CC(=O)c1cnc2ccc(-c3cc(Cl)c(O)c(Cl)c3)nc2c1N[C@H]1CC[C@H](CN(C)C)CC1 | 0.319
34 | C#Cc1cccc(Nc2ncnc3cc(OCCOC)c(OCCOC)cc23)c1 [erlotinib] | 0.043
35 | C[C@@H](Oc1cc(-c2cnn(C3CCNCC3)c2)cnc1N)c1c(Cl)ccc(F)c1Cl [crizotinib] | 0.124
36 | C[C@@H]1COCCN1c1cc(C2(S(C)(=O)=O)CC2)nc(-c2cccc3[nH]ccc23)n1 | 0.012
37 | CC[C@@H]1C(=O)N(C)c2cnc(Nc3ccc(C(=O)NC4CCN(C)CC4)cc3OC)nc2N1C1CCCC1 | -0.086
38 | CCCS(=O)(=O)Nc1ccc(F)c(C(=O)c2c[nH]c3ncc(-c4ccc(Cl)cc4)cc23)c1F [vemurafenib] | -0.016
39 | Cn1c2cc(S(C)=O)sc2c2cnn(Cc3cccc(N)c3)c(=O)c21 (stereo not given) | -0.073
40 | Nc1ccccc1NC(=O)c1ccc(CNC(=O)OCc2cccnc2)cc1 [entinostat] | -0.061
41 | NC1(Cc2ccc(Cl)cc2)CCN(c2ncnc3[nH]ccc23)CC1 | 0
42 | CS(=O)(=O)N1CCN(Cc2cc3nc(-c4cccc5[nH]ncc45)nc(N4CCOCC4)c3s2)CC1 [pictilisib] | 0.16
43 | COC(=O)N[C@@H](C)CNc1nccc(-c2cn(C(C)C)nc2-c2cc(Cl)cc(NS(C)(=O)=O)c2F)n1 [encorafenib] | 0.033
44 | CC(C)(C)Cn1c(N)nc2ccc(-c3[nH]c(C(C)(C)C)nc3-c3ccc(F)cc3)nc21 [ralimetinib] | -0.01
45 | Cc1cc(Nc2cc(CN3CCOCC3)c3nc(C)c(Cc4ccc(Cl)cc4F)n3n2)n[nH]1 [gandotinib] | 0.103
46 | c1cn2cc(-c3ccc4cn[nH]c4c3)nc(Nc3ccc(N4CCOCC4)cc3)c2n1 [entospletinib] | 0.224
47 | CC(C)(O)CC(=O)NCCn1ccc2ncnc(Nc3ccc(Oc4cccc(C(F)(F)F)c4)c(Cl)c3)c21 | -0.034
48 | O=C1NC(=O)C(c2cnc3ccccn23)=C1c1cn2c3c(cc(F)cc13)CN(C(=O)N1CCCCC1)CC2 | -0.159
49 | CC1=C(C(=O)Nc2cc3cn[nH]c3cc2F)C(c2ccc(C(F)(F)F)cc2)CC(=O)N1 (stereo not given) | -0.113
50 | CNc1nc(-c2ccc3c(N)n[nH]c3c2)cc(N2C[C@@H](C(=O)NC3CCCCC3)CC[C@H]2C)n1 | 0.244
51 | NC(=O)Nc1cc(-c2cccc(F)c2)sc1C(=O)N[C@H]1CCCNC1 | 0.318
52 | CON(C)C(=O)N1N=C(c2cc(F)ccc2F)S[C@@]1(CCCN)c1ccccc1 [filanesib] | -0.01
53 | O=C(CCCCCCC(=O)Nc1ccccc1)NO [vorinostat] | -0.007
54 | COc1ccc(Cn2ccc3ccc(C(=O)NO)cc32)cc1 | -0.089
55 | Cc1ccc(NC(=O)c2ccc(CN3CC[C@H](N(C)C)C3)c(C(F)(F)F)c2)cc1Nc1nccc(-c2cncnc2)n1 [bafetinib] | -0.058
56 | CCN(CCCOc1ccc2c(Nc3cc(CC(=O)Nc4cccc(F)c4)[nH]n3)ncnc2c1)CCOP(=O)(O)O [barasertib] | -0.004
57 | CN1CCc2c(c3ccccc3n2Cc2ccc(C(=O)NO)cc2)C1 [Tubastatin A] | -0.05
58 | C=CC(=O)N1CCC[C@@H](n2nc(-c3ccc(Oc4ccccc4)cc3)c3c(N)ncnc32)C1 [ibrutinib] | 0.074
59 | Cc1cn(-c2cc(NC(=O)c3ccc(C)c(Nc4nccc(-c5cccnc5)n4)c3)cc(C(F)(F)F)c2)cn1 [nilotinib] | -0.084
60 | O=C(CCCCCCNC(=O)c1cnc(N(c2ccccc2)c2ccccc2Cl)nc1)NO [citarinostat] | -0.014
